Tests used:
[1] = tested on: Vero E6 infected with SARS-CoV-2; assay: morphology score (similarity to uninfected cells); higher = more like uninfected cells; conditions: 24 h
[2] = tested on: Vero E6 infected with SARS-CoV-2; assay: SARS-CoV-2 infection rate relative to infected DMSO; higher = more infection, active = 60 or less; conditions: 24 h

| Structure (SMILES) | morphology score [1] | SARS-CoV-2 infection rate [2] |
| --- | --- | --- |
| CN1CCN(C(c2ccccc2)c2ccc(Cl)cc2)CC1 (stereo not drawn) [chlorcyclizine] (10 µM) | 0.134 | 102% (inactive) |
| Cc1noc(C)c1-c1ccc(-c2cc(C(N)=O)c(NC(N)=O)s2)c(O[C@H]2CCNC2)c1 (10 µM) | 0.0267 | 104% (inactive) |
| O=c1cc(N2CCOCC2)oc2c1ccc1ccccc12 (10 µM) | 0.258 | 110% (inactive) |
| Cc1sc2c(c1C)C(c1ccc(Cl)cc1)=N[C@@H](CC(N)=O)c1nnc(C)n1-2 (0.833333 µM) | -0.0333 | 104% (inactive) |
| Cc1ccccc1N(C)C(=O)c1ccc([S+]([O-])c2nccs2)c([N+](=O)[O-])c1 (stereo not drawn) (0.833333 µM) | -0.0736 | 81% (inactive) |
| C=C(C)[C@@H]1CC[C@]2(C(=O)O)CC[C@]3(C)[C@H](CC[C@@H]4[C@@]5(C)CC[C@H](OC(=O)CC(C)(C)C(=O)O)C(C)(C)[C@@H]5CC[C@]43C)[C@@H]12 [bevirimat-dimeglumine] (10 µM) | -0.0115 | 113% (inactive) |
| NC(=O)NC1NC(=O)NC1=O (stereo not drawn) [allantoin] (10 µM) | -0.0426 | 104% (inactive) |
| Oc1c(I)cc(I)c(O)c1I [riodoxol] (10 µM) | 0.0583 | 107% (inactive) |
| CC(C)(C)NCC(O)c1cc(Cl)c(N)c(C(F)(F)F)c1 (stereo not drawn) [mabuterol] (10 µM) | -0.0501 | 107% (inactive) |
| S=C(S)N1CCCC1 [pyrrolidine-dithiocarbamate] (0.833333 µM) | 0.106 | 98% (inactive) |
| COC(=O)Nc1nc2cc([S+]([O-])c3ccccc3)ccc2[nH]1 (stereo not drawn) [oxfendazole] (10 µM) | 0.15 | 101% (inactive) |
| CCCCc1nn(-c2ccccc2C(F)(F)F)c(=O)n1Cc1ccc(-c2ccccc2S(=O)(=O)NC(=O)c2sccc2C)cc1 (10 µM) | 0.0872 | 104% (inactive) |
| Nc1nc(F)nc2c1ncn2[C@@H]1O[C@H](COP(=O)(O)O)[C@@H](O)[C@@H]1O [fludarabine-phosphate] (10 µM) | 0.103 | 82.5% (inactive) |
| CC(C)Nc1cc(-c2c[nH]c(C(=O)N[C@H](CO)c3cccc(Cl)c3)c2)c(Cl)cn1 (0.833333 µM) | -0.017 | 109% (inactive) |
| CC(C)CC(NC(=O)OCC1c2ccccc2-c2ccccc21)C(=O)O (stereo in doubt) (10 µM) | 0.145 | 96% (inactive) |
| O=C(NC1CCN(CCCCC2(C(=O)NCC(F)(F)F)c3ccccc3-c3ccccc32)CC1)c1ccccc1-c1ccc(C(F)(F)F)cc1 [lomitapide] (0.833333 µM) | 0.223 | 87.5% (inactive) |
| CCN1CCN(Cc2ccc(-c3cc4c(N[C@H](C)c5ccccc5)ncnc4[nH]3)cc2)CC1 (10 µM) | -0.144 | 124% (inactive) |
| NC(=O)c1cccc(-c2cccc(OC(=O)NC3CCCCC3)c2)c1 (10 µM) | 0.00303 | 104% (inactive) |
| O=C(O)c1ccc(N2N=C(Cc3ccccc3)/C(=C\c3ccc(-c4ccccc4F)o3)C2=O)cc1 (10 µM) | -0.0825 | 115% (inactive) |
| O=S(=O)(/N=C/c1c(O)ccc2ccccc12)c1cccs1 (10 µM) | 0.103 | 98.5% (inactive) |

| Structure (SMILES) | morphology score [1] | SARS-CoV-2 infection rate [2] |
| --- | --- | --- |
| O=C(O)[C@H]1CN(C/C=C/P(=O)(O)O)CCN1 [midafotel] (10 µM) | 0.0949 | 89% (inactive) |
| CCN(CC)CC1CCN(c2ncc3ncnc(Nc4ccc(F)c(Cl)c4)c3n2)CC1 (10 µM) | -0.273 | 112% (inactive) |
| CC[C@@H](Nc1c(Nc2cccc(C(=O)N(C)C)c2O)c(=O)c1=O)c1ccc(C)o1 [navarixin] (10 µM) | -0.0629 | 110% (inactive) |
| O=C(O)c1ccccc1C(=O)Nc1ccc(-c2ccccc2)cc1 [kartogenin] (10 µM) | 0.214 | 97.5% (inactive) |
| COc1cc(NC(C)CCCN)c2ncccc2c1 (stereo not drawn) [primaquine] (10 µM) | 0.491 | 76.5% (inactive) |
| O=C(Oc1cc(S(=O)(=O)c2ccccc2)ccc1[N+](=O)[O-])c1ccc(Cl)cc1 (10 µM) | 0.245 | 104% (inactive) |
| O=C(O)c1cccnc1 [niacin] (10 µM) | 0.195 | 102% (inactive) |
| Nc1ncnc2c1ncn2CCOCP(=O)(O)O [adefovir] (10 µM) | -0.0616 | 110% (inactive) |
| C[C@]12CC[C@@H]3c4ccc(O)cc4CC[C@H]3[C@@H]1CC[C@@H]2OC(=O)CCC1CCCC1 [estradiol-cypionate] (10 µM) | -0.002 | 99% (inactive) |
| Cc1ccc(C(=O)N(CCCN)[C@@H](c2nc3cc(Cl)ccc3c(=O)n2Cc2ccccc2)C(C)C)cc1 [ispinesib] (0.833333 µM) | -0.37 | 110% (inactive) |
| O=C1CCC[C@@H]2[C@H]3C[C@@H](CN12)[C@@H]1CCCCN1C3 [lupanine] (10 µM) | -0.065 | 102% (inactive) |
| O=C(Nc1ccncc1)c1cc([N+](=O)[O-])ccc1Cl (10 µM) | 0.143 | 87% (inactive) |
| O=C(OCC(O)CO)c1ccccc1Nc1ccnc2c(C(F)(F)F)cccc12 (stereo not drawn) [floctafenine] (10 µM) | -0.157 | 106% (inactive) |
| O=C1c2ccccc2C(=O)c2ccccc21 [anthraquinone] (10 µM) | 0.166 | 103% (inactive) |
| Cc1ccnc(NS(=O)(=O)c2ccc(N)cc2)n1 [sulfamerazine] (10 µM) | 0.0324 | 108% (inactive) |
| Nc1nc(O)c2ncn(CCC(CO)CO)c2n1 [penciclovir] (10 µM) | 0.0743 | 93.5% (inactive) |
| Cc1oc(=O)oc1COC(=O)C1=C([C@H]2CCCO2)S[C@@H]2[C@@H]([C@@H](C)O)C(=O)N12 [faropenem-medoxomil] (10 µM) | -0.119 | 114% (inactive) |
| CN1CCCCC1Cn1cc(C(=O)c2cc([N+](=O)[O-])ccc2I)c2ccccc21 (stereo not drawn) (10 µM) | 0.612 | 72.5% (inactive) |
| CNc1nc(-c2ccc3c(N)n[nH]c3c2)cc(N2C[C@@H](C(=O)NC3CCCCC3)CC[C@H]2C)n1 (0.833333 µM) | 0.0384 | 106% (inactive) |
| Clc1ccccc1C(c1ccccc1)(c1ccccc1)n1ccnc1 [clotrimazole] (10 µM) | 0.254 | 78.5% (inactive) |

| Structure (SMILES) | morphology score [1] | SARS-CoV-2 infection rate [2] |
| --- | --- | --- |
| CCO[C@H]1O[C@@H]2O[C@@]3(C)CC[C@H]4[C@H](C)CC[C@@H]([C@H]1C)[C@@]24OO3 [artemotil] (10 µM) | -0.085 | 113% (inactive) |
| COC(=O)/C=C/C(=O)N[C@@H]1CC[C@@]2(O)[C@H]3Cc4ccc(O)c5c4[C@@]2(CCN3CC2CC2)[C@H]1O5 [beta-funaltrexamine] (10 µM) | 0.0225 | 99% (inactive) |
| COC(=O)/C=C/c1cccc(N(Cc2ccc(-c3ccc(N(C)C)cc3)cc2)C(=O)C2CCCCC2)c1 [fexaramine] (10 µM) | 0.272 | 86% (inactive) |
| Cc1c(-c2ccnn2C)cc(C(=O)NCc2ccc(S(C)(=O)=O)cn2)c(=O)n1-c1cccc(C(F)(F)F)c1 (10 µM) | 0.101 | 106% (inactive) |
| CCn1cc(-c2cccc(C(F)(F)F)c2)c2sc(C(=N)NC3CCS(=O)(=O)CC3)cc2c1=O (10 µM) | -0.122 | 110% (inactive) |
| CC(C)(C)c1ccc2cc(C#N)c(C#N)cc2c1 (10 µM) | 0.103 | 105% (inactive) |
| CS(=O)(=O)OC[C@H](O)[C@@H](O)COS(C)(=O)=O [treosulfan] (10 µM) | -0.204 | 118% (inactive) |
| CC1(N)CCN(c2cnc(-c3cccc(Cl)c3Cl)c(N)n2)CC1 (0.833333 µM) | 0.0281 | 112% (inactive) |
| NC(=O)CCCCC1CCSS1 (stereo not drawn) [lipoamide] (10 µM) | -0.0248 | 108% (inactive) |
| C/C=C/C=C/C(=O)O [sorbic-acid] (10 µM) | -0.0925 | 101% (inactive) |
| O=C(NCC(=O)N1CC[C@H](N[C@H]2CC[C@@](O)(c3ccc(-c4ncccn4)cn3)CC2)C1)c1cccc(C(F)(F)F)c1 (10 µM) | 0.0269 | 106% (inactive) |
| Nc1cc(N2CCCCC2)nc(N)[n+]1[O-] [minoxidil] (10 µM) | 0.0795 | 104% (inactive) |
| CCCCCCCCCCCCCCCCCCCCCC(=O)Nc1ccn([C@@H]2O[C@H](CO)[C@@H](O)[C@@H]2O)c(=O)n1 [enocitabine] (10 µM) | 0.135 | 94.5% (inactive) |
| CC(C)(C)NCC(O)c1cc(O)cc(O)c1 (stereo not drawn) (10 µM) | 0.0272 | 113% (inactive) |
| OCc1ccccc1O[C@@H]1O[C@H](CO)[C@@H](O)[C@H](O)[C@H]1O [salicin] (10 µM) | 0.153 | 99% (inactive) |
| Nc1ncnc2c1ncn2[C@@H]1O[C@H](COP(=O)(O)O)[C@@H](O)[C@H]1O [adenosine-phosphate] (10 µM) | -0.114 | 113% (inactive) |
| Cc1c(N)nc([C@H](CC(N)=O)NC[C@H](N)C(N)=O)nc1C(=O)N[C@H](C(=O)N[C@H](C)[C@@H](O)[C@H](C)C(=O)N[C@H](C(=O)NCCc1nc(-c2nc(C(=O)NCCCNCCCCN)cs2)cs1)[C@@H](C)O)[C@@H](O[C@@H]1O[C@@H](CO)[C@@H](O)[C@H](O)[C@@H]1O[C@@H]1O[C@H](CO)[C@@H](O)[C@H](OC(N)=O)[C@@H]1O)c1cnc[nH]1 [bleomycetin] (0.833333 µM) | 0.128 | 111% (inactive) |
| CCCCOc1cc(CC2CNC(=O)N2)ccc1OC (stereo not drawn) (10 µM) | 0.429 | 86% (inactive) |
| O=C(Nc1ccc(O)cc1)c1ccccc1O [N-salicoylaminophenol] (10 µM) | 0.168 | 102% (inactive) |
